Test results taken from PubChem BioAssay (NCI).
Where “and” joins values, the source holds several entries; their conditions need not be identical. Equal entries are not always repeated. About 83,000 compounds went through this panel and 20% of them were active in at least one assay; those are over-represented in the sample as a whole.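 The test compound was applied at a single concentration to cells in 96-well plates for 48 hours, and percent growth was recorded.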 Calls of active or inactive are those of the source. How the source made its calls: active means growth percent below 10; inactive means the rest.

These compounds were tested on NCI-H322M lung (assay: NCI-60 one-dose screen, 48 h (100 = growth as untreated, 0 = no growth, -100 = all killed)). Details: 10 µM unless noted.
For `Cc1ccc2c(n1)C(=O)C(Cl)=C(Nc1ccc(C#N)cc1)C2=O`, the growth was 109% (inactive). `CC(C)(O)c1cncc(-c2ccc3ncc(C#N)c(N4CCc5cc(F)c(Cl)cc54)c3c2)c1` was tested, and the growth was 11% (inactive). `O=c1c2ccccc2cc2n1CCN=C2c1ccccc1` was tested, and the growth was 99.7% (inactive). With `O=C(CN1CCN(c2cc(=O)[nH]c3ccc(F)cc23)CC1)N(c1ccccc1)c1ccccc1` the growth was 104% (inactive). `CCc1cc(OC(=O)N2CCC(N3CCCCC3)CC2)ccc1Nc1cc(-c2ccc(-n3cccn3)cc2)[nH]n1` was tested, and the growth was 101% (inactive). In the case of `CCCC/C(=C\c1ccc(O)c(O)c1)C(=O)NC(Cc1ccccc1)C(=O)C(=O)NCCc1ccc(OC)cc1` (stereo not drawn), the growth is reported as 100% (inactive). For `CN(C)c1ccc(-c2cc(-c3c[nH]c4ccccc34)nc(N)c2C#N)cc1`, the growth was 69.5% (inactive). In the case of `COc1cc(C(=O)c2cc(C(C)=O)c3ccc(C)cn23)cc(OC)c1OC`, the growth is reported as 66% (inactive). For `CCOC(=O)c1ccccc1NC1=C(Cl)C(=O)c2nc(C)ccc2C1=O`, the growth was 101% (inactive). With `CN(C)S(=O)(=O)c1ccc(-c2nc(C(Cl)Cl)nc3cc(-c4ccccc4)nn23)cc1` the growth was 99% (inactive). In the case of `CN1CCN(c2ccc(Nc3nc(NCCCNS(=O)(=O)c4ccc(Cl)cc4)c4sccc4n3)cc2)CC1`, the growth is reported as 33.7% (inactive). In the case of `O=C1[C@@H]2Cc3c([nH]c4ccccc34)[C@H](c3ccc(Cl)cc3)N2C(=O)CN1C1CCN(Cc2ccccc2)CC1`, the growth is reported as 59.2% (inactive). In the case of `CN1CCN(CCNc2nc(-c3cccc(NS(=O)(=O)c4cccc5c(N(C)C)cccc45)c3)cs2)CC1`, the growth is reported as 85.8% (inactive). For `C#C[C@]1(O)CC[C@H]2[C@@H]3CC=C4c5sc(Nc6ncccc6C)nc5CC[C@]4(C)[C@H]3CC[C@@]21C`, the growth was 32.8% (inactive). `CC(=O)N(O)CCCCCNC(=O)CCC(=O)N(O)CCCCCNC(=O)CCC(=O)N(O)CCCCCN(CCCCCCCCCC[P+](c1ccccc1)(c1ccccc1)c1ccccc1)CCCCCCCCCC[P+](c1ccccc1)(c1ccccc1)c1ccccc1` was tested, and the growth was -28.9% (active). For `O=C1Nc2ccccc2/C1=N\c1nnc(-c2ccccc2)o1`, the growth was 86.8% (inactive). In the case of `CCCCCCCCCC(=O)NC(C)(C)C(=O)N1CCC[C@H]1C(=O)N[C@@H](CC(C)C)C(=O)N[C@@](C)(CC)C(=O)N[C@@H](CCC(N)=O)C(=O)N[C@H](CCC(N)=O)C(=O)NC(C)(C)C(=O)NC(C)(C)C(=O)N[C@@H](CCC(N)=O)C(=O)N[C@H](CC(C)C)C(=O)N[C@H](CO)CC(C)C`, the growth is reported as -88.1% (active) and 18.4% (inactive). `Fc1cccc(Cl)c1/C=N/Nc1nc(N/N=C/c2c(F)cccc2Cl)nc(N2CCCCC2)n1` was tested, and the growth was 35.8% (inactive). For `Cc1ccc(/C(N)=N/C(N)=N/c2nc3ccccc3s2)cc1`, the growth was 91.3% (inactive). For `CCc1cc2c(cc1Cl)nc1c(=O)[nH]c(=O)nc-1n2CCOCC(C)(C)C`, the growth was 63.7% (inactive). In the case of `Cc1csc(/N=C(N)/N=C(\N)c2cccc(Br)c2)n1`, the growth is reported as 95.6% (inactive). With `Brc1cccc(-c2cc(-c3cnc4c(c3)OCCO4)n[nH]2)c1` the growth was 45.2% (inactive). For `CN(C)CC(=O)Nc1nc(-c2cccc(NS(=O)(=O)c3cccc4c(N(C)C)cccc34)c2)cs1`, the growth was 96.2% (inactive). With `O=C(/C=C/c1cc(Cl)ccc1Cl)Nc1ncc(Cc2ccc(Cl)cc2)s1` the growth was 33.5% (inactive). With `Nc1ncc(-c2ccc3ncnc(NCc4ccccc4)c3c2)cn1` the growth was 8.77% (active). In the case of `Cc1ccc(-c2cc3nc(C(Cl)Cl)nc(-c4ccc(S(=O)(=O)N(C)C)cc4)n3n2)cc1`, the growth is reported as 107% (inactive). With `CCN(CC)CCOc1ccc(C(=C(c2ccccc2)C2CCCC2)c2ccc(OCCN(CC)CC)cc2)cc1` the growth was 59.5% (inactive). `COC(=O)c1cccc(NC2=C(Cl)C(=O)c3nc(C)ccc3C2=O)c1` was tested, and the growth was 103% (inactive). For `COc1cc(/C=N\NC(=O)c2ccc3nc(-c4ccc(Br)cc4)[nH]c3c2)cc(OC)c1OC`, the growth was 76.8% (inactive). For `NC1=NC2(CCCC2)N(c2ccc(S(=O)(=O)Nc3nccs3)cc2)C(N)=N1`, the growth was 103% (inactive). With `N#C/C(=N\Nc1ccc(F)cc1)C(=O)Nc1cc(-c2ccccc2)nn1-c1ccccc1` the growth was 0.72% (active). In the case of `Cc1ccc(S(=O)(=O)c2nc(-c3ccc(F)cc3)oc2S(C)(=O)=O)cc1`, the growth is reported as 95.9% (inactive). In the case of `CC(O)c1cccc(/C(N)=N/C(N)=N/c2nc3ccccc3s2)c1` (stereo not drawn), the growth is reported as 97.4% (inactive).
